# Measurements reported in the supplement of paper PMC8728848.
# About 410 targets per protein were measured; listed, in parts, are those with the strongest signals and a random draw of the rest.
# B1: Cohesin-mDC-ASGPR (Macaca mulatta) (protein)
# chain: LDITSHHHHHHDDLDAVRIKVDTVNAKPGDTVRIPVRFSGIPSKGIANCDFVYSYDPNVLEIIEIEPGDIIVDPNPDKSFDTAVYPDRKIIVFLFAEDSGTGAYAITKDGVFATIVAKVKEGAPNGLSVIKFVEVGGFANNDLVEQKTQFFDGGVNVGDTTEPATPTTPVTTPTTTDDLDAASSQNSKFQRDLVTLRTDFSNFTSNTVAEIQALTSQGSSVEEMIASLKAEVEVIKQEQQAVHSEMLLRVQRLMQDLNKLTCQVATLKNNASTERTCCPVNWVEHQDSCYWFSRSGMPWAEAEKHCQLENAHLVVINSREEQNFVQEHLSFAYTWMGLSDREGAWKWVDGTDYETGFQNWKPGQPDDWQGHGLGGGEDCAHFHPDGRWNDDVCQRPYYWVCEAGLTQASQESH
# What was measured:
# Test in all cases: glycan array binding signal (z-score within array); higher = stronger binding
# Conditions in all cases: glycan notation: IUPAC condensed, linker removed
# Man(a1-3)[Man(a1-6)]Man = biological target: Man(a1-3)[Man(a1-6)]Man
# Summary of the method: (§1)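 Glycan array data were curated from 3228 arrays in the Consortium for Functional Glycomics database and kept only where the protein sequence was available. Glycan names were converted to IUPAC-condensed notation, and columns mapping to the same glycan were averaged. The binding signal is a within-array Z-score, averaged across arrays of the same protein sequence at different concentrations or buffers and across linkers. Negative Z-scores can be read as non-binding.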
# [1] = biological target: Neu5Ac(a2-3)Gal(b1-3)GlcNAc(b1-2)Man
# Summary of the method: as §1
# [2] = biological target: Neu5Ac(a2-3)Gal(b1-3)GlcNAc(b1-6)GalNAc
# Summary of the method: as §1
# [3] = biological target: Neu5Ac(a2-3)Gal(b1-4)GlcNAc(b1-3)Gal(b1-4)GlcNAc(b1-3)Gal(b1-4)GlcNAc(b1-2)Man(a1-3)[Neu5Ac(a2-3)Gal(b1-4)GlcNAc(b1-3)Gal(b1-4)GlcNAc(b1-3)Gal(b1-4)GlcNAc(b1-2)Man(a1-6)]GalNAc
# Summary of the method: as §1
# [4] = biological target: Neu5Ac(a2-3)Gal(b1-4)GlcNAc(b1-3)Gal(b1-4)GlcNAc(b1-3)GalNAc
# Summary of the method: as §1
# [5] = biological target: Neu5Ac(a2-3)Gal(b1-4)GlcNAc(b1-3)GalNAc
# Summary of the method: as §1
# [6] = biological target: Neu5Ac(a2-3)Gal(b1-4)GlcNAc(b1-6)GalNAc
# Summary of the method: as §1
# [7] = biological target: Neu5Ac(a2-6)Gal(b1-4)GlcNAc(b1-2)[Neu5Ac(a2-6)Gal(b1-4)GlcNAc(b1-4)]Man(a1-3)[GlcNAc(b1-4)][Neu5Ac(a2-6)Gal(b1-4)GlcNAc(b1-2)[Neu5Ac(a2-6)Gal(b1-4)GlcNAc(b1-6)]Man(a1-6)]Man(b1-4)GlcNAc(b1-4)GlcNAc
# Summary of the method: as §1
# [8] = biological target: Neu5Ac(a2-6)Gal(b1-4)GlcNAc(b1-3)GalNAc
# Summary of the method: as §1
# [9] = biological target: Neu5Ac(a2-6)Gal(b1-4)GlcNAc(b1-6)[Gal(b1-3)GlcNAc(b1-3)]Gal(b1-4)Glc
# Summary of the method: as §1
# Neu5Ac(a2-6)GalNAc = biological target: Neu5Ac(a2-6)GalNAc
# Summary of the method: as §1
# [10] = biological target: Neu5Ac(a2-6)GalNAc(b1-4)GlcNAc6S
# Summary of the method: as §1
# [11] = biological target: Neu5Ac(a2-8)Neu5Ac(a2-3)[Gal(b1-3)GalNAc(b1-4)]Gal(b1-4)Glc
# Summary of the method: as §1
# [12] = biological target: Neu5Gc(a2-3)Gal(b1-4)GlcNAc
# Summary of the method: as §1
# [13] = biological target: Neu5Gc(b2-6)Gal(b1-4)GlcNAc
# Summary of the method: as §1
binder,measurement,setting,value
B1,glycan array binding signal (z-score),Man(a1-3)[Man(a1-6)]Man,-0.397
same,glycan array binding signal (z-score),[1],-0.342
same,glycan array binding signal (z-score),[2],3.56
same,glycan array binding signal (z-score),[3],-0.248
same,glycan array binding signal (z-score),[4],-0.413
same,glycan array binding signal (z-score),[5],-0.418
same,glycan array binding signal (z-score),[6],3.67
same,glycan array binding signal (z-score),[7],-0.401
same,glycan array binding signal (z-score),[8],2.03
same,glycan array binding signal (z-score),[9],-0.418
same,glycan array binding signal (z-score),Neu5Ac(a2-6)GalNAc,3.61
same,glycan array binding signal (z-score),[10],2.56
same,glycan array binding signal (z-score),[11],3.49
same,glycan array binding signal (z-score),[12],-0.399
same,glycan array binding signal (z-score),[13],-0.424
